From PubChem BioAssay (NCI)
This is part of a sample that, as a whole, favours compounds with a hit. Of some 83,000 tested, about 20% had one in any assay.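 In brief: 96-well plates, 48 h treatment, single concentration, percent growth endpoint.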 Active and inactive are the calls of the source. The calls were made as follows: active = growth percent below 10; inactive = the rest.

Key:
Test in all cases: NCI-60 one-dose screen, 48 h (100 = growth as untreated, 0 = no growth, -100 = all killed)
SK-MEL-2 melanoma = details: 10 µM unless noted
EKVX NSCLC = details: 10 µM unless noted
SN12C renal = details: 10 µM unless noted
TK-10 renal = details: 10 µM unless noted
ACHN renal = details: 10 µM unless noted
CAKI-1 renal = details: 10 µM unless noted
A498 renal = details: 10 µM unless noted
CCRF-CEM leukemia = details: 10 µM unless noted
MOLT-4 leukemia = details: 10 µM unless noted
SR leukemia = details: 10 µM unless noted
RPMI-8226 leukemia = details: 10 µM unless noted
OVCAR-8 ovarian = details: 10 µM unless noted
OVCAR-5 ovarian = details: 10 µM unless noted
OVCAR-4 ovarian = details: 10 µM
SK-OV-3 ovarian = details: 10 µM unless noted
IGROV1 ovarian = details: 10 µM unless noted
OVCAR-3 ovarian = details: 10 µM unless noted
NCI/ADR-RES ovarian = details: 10 µM unless noted
HS 578T breast = details: 10 µM unless noted

Measured: growth

O=C1/C(=C/c2ccc(OCc3ccccc3)cc2)Oc2cc(OCCN3CCCCC3)ccc21
inactive: SK-MEL-2 melanoma 112% | EKVX NSCLC 80.5% | SN12C renal 82.4% | TK-10 renal 104% | ACHN renal 89.6% | CAKI-1 renal 70.5% | A498 renal 60.9% | CCRF-CEM leukemia 73% | MOLT-4 leukemia 76.1% | SR leukemia 13.3% | RPMI-8226 leukemia 54% | OVCAR-8 ovarian 89.8% | OVCAR-5 ovarian 88.8% | OVCAR-4 ovarian 61.2% | SK-OV-3 ovarian 104% | IGROV1 ovarian 87% | OVCAR-3 ovarian 88.1% | NCI/ADR-RES ovarian 79.2%

CCOC(=O)COc1c(C)cc(SSc2cc(C)c(OCC(=O)OCC)c(C)c2)cc1C
inactive: SK-MEL-2 melanoma 100% | EKVX NSCLC 107% | SN12C renal 102% | ACHN renal 107% | CAKI-1 renal 106% | A498 renal 99.8% | CCRF-CEM leukemia 82.5% | MOLT-4 leukemia 82.5% | SR leukemia 90.9% | RPMI-8226 leukemia 90.6% | OVCAR-8 ovarian 102% | OVCAR-5 ovarian 128% | OVCAR-4 ovarian 93.1% | SK-OV-3 ovarian 106% | IGROV1 ovarian 96.5% | OVCAR-3 ovarian 107% | HS 578T breast 122% | NCI/ADR-RES ovarian 110%

CCOC(=O)CCC[P+](c1ccccc1)(c1ccccc1)c1ccccc1
inactive: SK-MEL-2 melanoma 85.4% | EKVX NSCLC 75.5% | SN12C renal 82% | TK-10 renal 95.9% | ACHN renal 97.9% | CAKI-1 renal 101% | A498 renal 86.3% | CCRF-CEM leukemia 72.6% | MOLT-4 leukemia 72% | SR leukemia 59.5% | RPMI-8226 leukemia 41.9% | OVCAR-8 ovarian 82.2% | OVCAR-5 ovarian 95.1% | OVCAR-4 ovarian 81.7% | SK-OV-3 ovarian 98.9% | IGROV1 ovarian 65.8% | OVCAR-3 ovarian 45.9% | HS 578T breast 92.9% | NCI/ADR-RES ovarian 105%

CCCCCn1sc(=O)n(Cc2ccc(CNC(=O)OCc3ccc4cccc(O)c4n3)cc2)c1=O
inactive: SK-MEL-2 melanoma 39.3% | EKVX NSCLC 28.7% | SK-OV-3 ovarian 41.7% | HS 578T breast 10.8%
active: SN12C renal -79.7% | TK-10 renal -54% | ACHN renal -100% | CAKI-1 renal -74.9% | A498 renal 4.89% | MOLT-4 leukemia 1.87% | SR leukemia 4.06% | RPMI-8226 leukemia -14.6% | OVCAR-8 ovarian 8.91% | OVCAR-5 ovarian -42.3% | OVCAR-4 ovarian -50.6% | IGROV1 ovarian -85.9% | OVCAR-3 ovarian -84.5% | NCI/ADR-RES ovarian -11.6%

COc1ccc(-c2cc(-c3ccc(OC)c(OC)c3)nc(SCCCCCC(=O)NO)n2)cc1
inactive: SK-MEL-2 melanoma 52.5% | EKVX NSCLC 62.5% | SN12C renal 77% | TK-10 renal 44.9% | ACHN renal 81.3% | CAKI-1 renal 53.7% | A498 renal 66.7% | CCRF-CEM leukemia 22.7% | MOLT-4 leukemia 14% | RPMI-8226 leukemia 29.4% | OVCAR-8 ovarian 37.7% | OVCAR-5 ovarian 52.4% | OVCAR-4 ovarian 76.8% | SK-OV-3 ovarian 46.6% | IGROV1 ovarian 61.6% | HS 578T breast 44.7% | NCI/ADR-RES ovarian 101%
active: SR leukemia -1.05%

CC1=C/C(=C(\c2cc(C)c(O)c(C(=O)O)c2)c2c(Cl)cccc2Cl)C=C(C(=O)O)C1=O
inactive: SK-MEL-2 melanoma 104% | EKVX NSCLC 95.3% | SN12C renal 97.1% | TK-10 renal 108% | ACHN renal 92.7% | CAKI-1 renal 88.1% | A498 renal 110% | CCRF-CEM leukemia 103% | MOLT-4 leukemia 102% | SR leukemia 102% | OVCAR-8 ovarian 100% | OVCAR-5 ovarian 106% | OVCAR-4 ovarian 108% | SK-OV-3 ovarian 93.3% | IGROV1 ovarian 101% | HS 578T breast 99.2% | NCI/ADR-RES ovarian 99.9%

COc1cc(NCc2ccccc2O)c2ncccc2c1
active: CAKI-1 renal 8.76%
inactive: SK-MEL-2 melanoma 142% | EKVX NSCLC 82% | SN12C renal 106% | TK-10 renal 150% | ACHN renal 97.2% | A498 renal 72% | CCRF-CEM leukemia 91.5% | MOLT-4 leukemia 88.3% | SR leukemia 82.4% | RPMI-8226 leukemia 46.9% | OVCAR-8 ovarian 102% | OVCAR-5 ovarian 69.6% | OVCAR-4 ovarian 82.3% | SK-OV-3 ovarian 107% | IGROV1 ovarian 90.4% | OVCAR-3 ovarian 97.2% | HS 578T breast 149% | NCI/ADR-RES ovarian 71.9%

Fc1cc2[nH]ncc2c2c3c(c(-c4cn[nH]c4)nc12)CCCC3
inactive: EKVX NSCLC 13.1% | TK-10 renal 20% | SR leukemia 13.8% | OVCAR-4 ovarian 16.1% | NCI/ADR-RES ovarian 34.7%
active: SK-MEL-2 melanoma -30.7% | SN12C renal 7.63% | ACHN renal 1.61% | CAKI-1 renal 2.83% | A498 renal -56.5% | CCRF-CEM leukemia 7.75% | MOLT-4 leukemia 2.1% | RPMI-8226 leukemia 1.77% | OVCAR-8 ovarian 4.78% | OVCAR-5 ovarian 4.24% | IGROV1 ovarian 1.4% | OVCAR-3 ovarian 7.22% | HS 578T breast -3.3%

C#C[C@]1(O)CC[C@H]2[C@@H]3CC=C4c5nc(Nc6ccccn6)sc5CC[C@]4(C)[C@H]3CC[C@@]21C
inactive: SN12C renal 32.1% | TK-10 renal 12.3% | ACHN renal 21.6% | OVCAR-8 ovarian 27.6% | OVCAR-5 ovarian 30.1% | OVCAR-4 ovarian 16.1% | IGROV1 ovarian 32.7% | OVCAR-3 ovarian 20.8% | NCI/ADR-RES ovarian 22.6%
active: SK-MEL-2 melanoma -29.6% | EKVX NSCLC 2.77% | CAKI-1 renal -37.6% | A498 renal -49% | CCRF-CEM leukemia 0.227% | MOLT-4 leukemia -11.8% | SR leukemia 8.66% | RPMI-8226 leukemia -45.6% | HS 578T breast -16.8%

CC1(C)C(=O)/C(=C\c2cccnc2)C[C@]2(C)[C@H]3CC[C@@H]4[C@H]5[C@H](C(=O)/C=C/c6cccnc6)CC[C@]5(C(=O)O)CC[C@@]4(C)[C@]3(C)CC[C@@H]12
inactive: SR leukemia 25.8% [100 µM]
active: SK-MEL-2 melanoma -55.1% [100 µM] | EKVX NSCLC -73% [100 µM] | SN12C renal -29.4% [100 µM] | ACHN renal -71.1% [100 µM] | CAKI-1 renal -66% [100 µM] | A498 renal -77.5% [100 µM] | CCRF-CEM leukemia -6.59% [100 µM] | MOLT-4 leukemia 4.49% [100 µM] | RPMI-8226 leukemia -27% [100 µM] | OVCAR-8 ovarian 0.147% [100 µM] | OVCAR-5 ovarian -49% [100 µM] | SK-OV-3 ovarian -68.5% [100 µM] | IGROV1 ovarian -34.3% [100 µM] | OVCAR-3 ovarian -75.4% [100 µM] | HS 578T breast -0.172% [100 µM] | NCI/ADR-RES ovarian -1.33% [100 µM]

CC(C)C1=NOC(=O)C1=Cc1cn(-c2cccnc2)nc1-c1ccccc1
inactive: SK-MEL-2 melanoma 111% | EKVX NSCLC 100% | SN12C renal 87.5% | TK-10 renal 101% | ACHN renal 99.2% | CAKI-1 renal 78% | A498 renal 99.2% | CCRF-CEM leukemia 11.4% | OVCAR-8 ovarian 89.9% | OVCAR-5 ovarian 100% | OVCAR-4 ovarian 103% | SK-OV-3 ovarian 104% | IGROV1 ovarian 102% | OVCAR-3 ovarian 108% | HS 578T breast 106% | NCI/ADR-RES ovarian 110%
active: SR leukemia -22.5% | RPMI-8226 leukemia -16.6%

CCOC(=O)COc1ccc2c(c1)O/C(=C\c1ccc(O)cc1)C2=O
inactive: SK-MEL-2 melanoma 116% | EKVX NSCLC 104% | SN12C renal 98.7% | TK-10 renal 106% | ACHN renal 102% | CAKI-1 renal 93.1% | A498 renal 88.6% | CCRF-CEM leukemia 118% | SR leukemia 93.8% | RPMI-8226 leukemia 119% | OVCAR-8 ovarian 105% | OVCAR-5 ovarian 102% | OVCAR-4 ovarian 108% | SK-OV-3 ovarian 117% | IGROV1 ovarian 106% | OVCAR-3 ovarian 106% | NCI/ADR-RES ovarian 108%

CCc1ccc(-c2ccc(COc3ccc(CC4SC(=O)NC4=O)cc3)cc2)cc1 (stereo unspecified)
inactive: SK-MEL-2 melanoma 71.6% | EKVX NSCLC 63% | SN12C renal 74.5% | TK-10 renal 92.8% | ACHN renal 69.5% | CAKI-1 renal 51% | A498 renal 100% | CCRF-CEM leukemia 61.3% | MOLT-4 leukemia 58.5% | SR leukemia 45.9% | RPMI-8226 leukemia 57.5% | OVCAR-8 ovarian 77.2% | OVCAR-5 ovarian 91.2% | OVCAR-4 ovarian 58.6% | SK-OV-3 ovarian 84.9% | IGROV1 ovarian 63.8% | OVCAR-3 ovarian 73.6% | HS 578T breast 80.9% | NCI/ADR-RES ovarian 65.1%

CCCC(NC(=O)OCc1ccccc1)C(=O)O (stereo unspecified)
inactive: SK-MEL-2 melanoma 128% | EKVX NSCLC 96.5% | SN12C renal 74.3% | TK-10 renal 117% | ACHN renal 108% | CAKI-1 renal 82.9% | A498 renal 80% | CCRF-CEM leukemia 118% | MOLT-4 leukemia 111% | SR leukemia 121% | RPMI-8226 leukemia 68.7% | OVCAR-8 ovarian 93.5% | OVCAR-5 ovarian 94.8% | OVCAR-4 ovarian 106% | SK-OV-3 ovarian 119% | OVCAR-3 ovarian 106% | HS 578T breast 71.9% | NCI/ADR-RES ovarian 60.4%

O=C1NC(=O)C(Cc2ccccc2)(Cc2ccccc2)N1
inactive: SK-MEL-2 melanoma 102% | EKVX NSCLC 101% | SN12C renal 97.9% | TK-10 renal 89.4% | ACHN renal 109% | CAKI-1 renal 92.1% | A498 renal 102% | CCRF-CEM leukemia 92.4% | MOLT-4 leukemia 90.5% | SR leukemia 104% | RPMI-8226 leukemia 91% | OVCAR-8 ovarian 104% | OVCAR-5 ovarian 110% | OVCAR-4 ovarian 91.2% | SK-OV-3 ovarian 98.1% | IGROV1 ovarian 115% | OVCAR-3 ovarian 98.9% | HS 578T breast 111% | NCI/ADR-RES ovarian 101%
